About 79,000 compounds went through this panel and 15% of them were active in at least one assay; those are over-represented in the sample as a whole. No stated cut-off is given here; in the data, active means growth inhibition above about 70%; inactive means the rest.
Columns and labels:
[1] = NCI Yeast Anticancer Drug Screen. Data for the rad50 strain (AID 155);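 further: 0% = growth of vehicle-only cultures of the same strain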; conditions: S. cerevisiae rad50 strain growth inhibition; at 50.0 µM; hits give high values
How it was run: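 Cells are treated with compound, grown, and their growth is then scored against vehicle-only cultures of the same repair-deficient yeast strain.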

[2] = NCI Yeast Anticancer Drug Screen. Data for the mec2-1 strain (AID 157); conditions: S. cerevisiae mec2-1 strain, at 50.0 µM, hits give high values
How it was run: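 Cells of the genetically defined mec2-1 yeast strain are incubated with test compound. Inhibition of growth is calculated against vehicle-treated controls.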

[3] = NCI Yeast Anticancer Drug Screen. Data for the sgs1 mgt1 strain (AID 161);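 further: 0% = growth of cultures given vehicle only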; conditions: S. cerevisiae sgs1 mgt1 strain, at 50.0 µM, hits give high values
How it was run: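 Inhibition of yeast growth, normalised to vehicle-treated controls, is reported for a strain bearing genetic alterations in DNA damage repair.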

[4] = NCI Yeast Anticancer Drug Screen. Data for the cln2 rad14 strain (AID 165);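 further: 0% = growth equal to vehicle treated cultures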; conditions: S. cerevisiae cln2 rad14 strain, at 50.0 µM, hits give high values
How it was run: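 The screen exposed genetically defined yeast (cln2 rad14) to test compounds and scored growth inhibition relative to vehicle-treated controls.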

[5] = NCI Yeast Anticancer Drug Screen. Data for the bub3 strain (AID 167); conditions: S. cerevisiae bub3 mutant strain, at 50.0 µM, hits give high values
How it was run: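 Part of a panel of yeast mutants defective in DNA damage repair or cell cycle regulation. Each strain is grown with compound, and inhibition is calculated relative to solvent-treated cultures.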

[6] = NCI Yeast Anticancer Drug Screen. Data for the mlh1 rad18 strain (AID 175); conditions: S. cerevisiae mlh1 rad18 strain growth inhibition; at 50.0 µM; hits give high values
How it was run: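 Compound-treated yeast growth, normalised to vehicle controls. Strain bears defined DNA repair mutations.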

Measured: growth inhibition

C=C1C(=O)OC2C[C@@]3(C)CCCC(=C)C3CC12 (stereo partly drawn)
inactive: [1] 21.4% | [2] 21.1% | [3] 32.1% | [4] 28.6% | [5] 20.6% | [6] 13%

CC(=O)NC(CCCN(Cc1ccccc1)C(=O)NCCCl)C(=O)NCc1ccccc1 (stereo not drawn)
inactive: [1] 13.7% | [2] -25.5% | [3] 4.5% | [4] 5.7% | [5] -33.7% | [6] -18.6%

CN1C(=O)CC2(C)c3cc(O)cc(Br)c3N(C)C12 (stereo not drawn)
inactive: [1] 6.6% | [2] -10.5% | [3] 8.45% | [4] 10.5% | [5] -6.25% | [6] 17.7%

CC(C)C(=O)Nc1nc(OCCc2ccc([N+](=O)[O-])cc2)c2ncn(C3CC(O)C(CO)O3)c2n1 (stereo not drawn)
inactive: [1] 3.5% | [2] -0.2% | [3] 5.8% | [4] 8.5% | [5] -0.75% | [6] -11.8%

CCCCCCCCC(=O)N1CCOCC1
inactive: [1] 17.4% | [2] 7.15% | [3] 18.3% | [4] 16.4% | [5] -0.8% | [6] 8.8%

CCOc1nc(SCC)nc2c1cnn2-c1ccccc1
inactive: [1] -8.45% | [2] -26.4% | [3] -9.9% | [4] -15.8% | [5] -1.2% | [6] -19.5%

O=c1ccnc2ccc3n[nH][nH]c3c12
inactive: [1] -18.4% | [2] -20.2% | [3] -7.65% | [4] 3.55% | [5] -14.2% | [6] 1.1%

Cc1cccc2c(CC(N)C(=O)O)c[nH]c12 (stereo not drawn)
inactive: [1] 3.25% | [2] -19.9% | [3] -18.9% | [4] -23.4% | [5] -16.6% | [6] -3.35%

O=c1[nH]cnc2ccccc12
inactive: [1] 39% | [2] -1.55% | [3] 0.2% | [4] -7.3% | [5] 16.6% | [6] 14.7%

C=CCSc1ncnc2c1c(C#N)cn2C1OC(CO)C(O)C1O (stereo not drawn)
inactive: [1] 22% | [2] -21.2% | [3] -16.9% | [4] 17.5% | [5] 7.25% | [6] 28.4%

CCOCCOC(=O)c1ccc(C(N)=NC2CCCCC2)cc1
inactive: [1] 0.05% | [2] -2.4% | [3] 3.75% | [4] -4.1% | [5] 0.1% | [6] -1.4%

CCSCC(C)C(=O)OC (stereo not drawn)
inactive: [1] -26.6% | [2] -0.4% | [3] -14.3% | [4] 23.6% | [5] 2.85% | [6] -40.3%

CC1CC2=C(C(=O)c3ccccc3C2=O)C(C)O1 (stereo not drawn)
inactive: [1] 3.15% | [2] -29.5% | [3] -4.4% | [4] -31.7% | [5] 41.5% | [6] 9.1%

O=C(NNC(=O)Nc1ccccc1)Nc1ccccc1
inactive: [1] -0.8% | [2] -16.7% | [3] -0.95% | [4] -12.9% | [5] -3.2% | [6] -7%

O=c1c2ccccc2n2n1Cc1ccccc1C2
inactive: [1] 38.1% | [2] 9.1% | [3] -11.5% | [4] 6.95% | [5] 12.2% | [6] 59.4%

CCOC(=O)C1=NN(c2ccccc2)C(=O)/C1=C\n1ccc(=O)[nH]c1=S
inactive: [1] -32.5% | [2] -43.8% | [3] -44.5% | [4] -36.1% | [5] -25.9% | [6] -60.8%

c1ccc(Nc2ccc3ccccc3n2)cc1
inactive: [1] 40.6% | [2] 4.75% | [3] 40.5% | [4] 14% | [5] -1.8% | [6] 16.4%

c1ccc(C2CCCN2)cc1 (stereo not drawn)
inactive: [1] 6% | [2] -12.4% | [3] -11% | [4] 6.25% | [5] -1.4% | [6] 4%

C[N+](C)(C)C1(Cc2ccccc2)c2ccccc2-c2ccc(Cl)cc21 (stereo not drawn)
inactive: [1] 29.1% | [2] 4.85% | [3] 21.2% | [4] -15.8% | [5] -6.8% | [6] 5.9%

CCCCCCNC(=O)NC
inactive: [1] -2.3% | [2] -11.5% | [3] -16.8% | [4] -36.2% | [5] -21.1% | [6] -7.05%

CN1C(=O)CC(NC(=O)CNC(=O)c2ccccc2)C1=O (stereo not drawn)
inactive: [1] 19.5% | [2] 16% | [3] 23.1% | [4] 21.1% | [5] 2.7% | [6] 29.4%

CC1(C)OC2COC3(CO)OC(C)(C)OC3C2O1 (stereo not drawn)
inactive: [1] -2.2% | [2] 20.6% | [3] 15.4% | [4] -65.5% | [5] 15.2% | [6] 17.4%

CN(C)c1nc(NN)c2c(-c3ccccc3)c(-c3ccccc3)oc2n1
inactive: [1] 10.2% | [2] 3.9% | [3] 2.3% | [4] 9.35% | [5] 20.2% | [6] -11.2%

O=C1OC(Cl)C=C1c1ccccc1 (stereo not drawn)
inactive: [1] 5.2% | [2] -7.35% | [3] -4.35% | [4] -36.5% | [5] -23.5% | [6] 0.65%

c1c2c(cc3c1OCN(C1CC1)C3)OCN(C1CC1)C2
inactive: [1] 0.7% | [2] 5.6% | [3] 10% | [4] -19.2% | [5] -13.8% | [6] -3.35%

CCCCN(CCCC)C(=O)C(O)C(=O)N(CCCC)CCCC
inactive: [1] -5.05% | [2] -13.8% | [3] -4.4% | [4] -9.6% | [5] -13.3% | [6] -3.8%

CCN(CC)CCOC(=O)C(S)(c1ccccc1)C1CCCCC1 (stereo not drawn)
inactive: [1] 13.8% | [2] -7.3% | [3] 1% | [4] -12.8% | [5] -12.7% | [6] 16.9%

Nc1ccccc1N=Cc1cc(F)ccc1[N+](=O)[O-]
inactive: [1] 0.05% | [2] 4.4% | [3] 28.2% | [4] -48.9% | [5] 4.4% | [6] 1.35%

CCCC(O)c1ccccc1Cl (stereo not drawn)
inactive: [1] 21.8% | [2] 18.9% | [3] 24.9% | [4] 16% | [5] -28.4% | [6] 5.3%

Cc1ccc(S(=O)(=O)OC2CCCC2OS(=O)(=O)c2ccc(C)cc2)cc1 (stereo not drawn)
inactive: [1] 0.2% | [2] 14.5% | [3] -8.5% | [4] 23.4% | [5] -2.35% | [6] -9.85%

CCOC(=O)C1(C(=O)OCC)C2C=CC(C2)C1C(=O)OC (stereo not drawn)
inactive: [1] -0.65% | [2] -2.4% | [3] 15.8% | [4] -60.3% | [5] 8.45% | [6] 8.3%

CCCCOC(=O)NC(=O)c1cn(CCCOC(=O)CCCCCCCCC(=O)OCCCn2cc(C(=O)NC(=O)OCCCC)c(=O)n(C)c2=O)c(=O)n(C)c1=O
inactive: [1] -3.9% | [2] -10.9% | [3] -10.7% | [4] 12.2% | [5] 14.3% | [6] -5.55%

N#Cc1cnn(-c2ccc([N+](=O)[O-])cc2)c1N
inactive: [1] 14.8% | [2] -16.6% | [3] 3.85% | [4] -26.6% | [5] 1.7% | [6] 20.5%

CCN(CC)CCn1ncc2ccc3c(c(=O)c4cccnc4n3CCN(CC)CC)c21
inactive: [1] 9% | [2] 16.8% | [3] 13.2% | [4] 27.8% | [5] 11.6% | [6] 10.9%

N#Cc1ccc(NC(=NCC(=O)O)Nc2ccc3ccccc3c2)cc1
inactive: [1] -16.2% | [2] -30.6% | [3] -14.6% | [4] 25.8% | [5] -26.3% | [6] 8.25%

CC(O)CCNc1nnc2c3ccccc3n(C)c2n1 (stereo not drawn)
inactive: [1] 5.95% | [2] 0.65% | [3] 0.1% | [4] 44.2% | [5] 5.3% | [6] -16.2%

C[N+]1(C)C2CC(=O)CC1C1CC12 (stereo not drawn)
inactive: [1] -10.2% | [2] 7.4% | [3] 4.55% | [4] -2.15% | [5] 12.1% | [6] -16%

Cc1cccc(Nc2c(C(=O)O)cnc3cc4c(cc23)OCO4)c1
inactive: [1] -3.4% | [2] -4.85% | [3] 3.45% | [4] -49.8% | [5] -5.85% | [6] -6.1%

— PubChem BioAssay (NCI)
